Data as given in PubChem BioAssay (EPA / NIEHS).
The source made the active and inactive calls. How the source made its calls: active means hit-call score of the fitted dose curve at least 0.9, where 1 is the maximum; inactive means score below 0.9.

Experiments:
[1] = read-out: TIMP metallopeptidase inhibitor 2 (TIMP2), TIMP2 (gene 7077); assay: BSK_KF3CT_TIMP2: BioMAP Diversity Plus: KF3CT Assay for TIMP metallopeptidase inhibitor 2 (TIMP2) Biomarker Activity (AID 2283071); details: primary human keratinocytes with fibroblasts; actives raise or lower the signal
Procedure, shortened: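 Chemicals were dosed onto human skin primary co-cultures of keratinocytes and foreskin fibroblasts, and TIMP-2 was measured by ELISA after 24 hours. Activity in either direction was fitted relative to DMSO.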

[2] = read-out: Transforming growth factor beta 1 (TGFb1), TGFB1 (gene 7040); assay: BSK_KF3CT_TGFb1: BioMAP Diversity Plus: KF3CT Assay for Transforming growth factor beta 1 (TGFb1) Biomarker Activity (AID 2283072); details: primary human keratinocytes with fibroblasts; actives raise or lower the signal
Procedure, shortened: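 KF3CT co-culture (keratinocytes + fibroblasts), 24 h exposure → TGF-b1 ELISA → bidirectional fit, DMSO = baseline. Parallel SRB total-protein staining (0.1% SRB, 10% TCA fixation, 560 nm) for cytotoxicity.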

[3] = read-out: Matrix Metallopeptidase 9 (MMP9), MMP9 (gene 4318); assay: BSK_KF3CT_MMP9: BioMAP Diversity Plus: KF3CT Assay for Matrix Metallopeptidase 9 (MMP9) Biomarker Activity (AID 2283074); details: primary human keratinocytes with fibroblasts; actives raise or lower the signal;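 on AC50: MMP9 protein level quantified by ELISA in the co-culture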
Procedure, shortened: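 ELISA read-out of MMP-9 at 24 h post-dosing in a co-culture of human skin keratinocytes and foreskin fibroblasts. Gain or loss of signal was fitted in both directions against DMSO.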

[4] = read-out: CD40, CD40 (gene 958); assay: BSK_LPS_CD40: BioMAP Diversity Plus: LPS Assay for CD40 Biomarker Activity (AID 2283076); details: primary human HUVEC with PBMC; actives raise or lower the signal
Procedure, shortened: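 In the LPS system of human endothelial cells with peripheral blood mononuclear cells, CD40 levels were read by ELISA 24 h post-treatment. Signal changes in either direction were fitted against the DMSO baseline, with parallel SRB protein staining.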

[5] = read-out: Interleukin-8 (IL8), CXCL8 (gene 3576); assay: BSK_LPS_IL8: BioMAP Diversity Plus: LPS Assay for Interleukin-8 (IL8) Biomarker Activity (AID 2283078); details: primary human HUVEC with PBMC; actives raise or lower the signal
Procedure, shortened: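 ELISA read-out of IL-8 after 24 h chemical treatment of LPS-activated endothelial/PBMC human primary co-cultures. Changes either up or down relative to DMSO; overt cytotoxicity checked by sulforhodamine B staining in parallel wells.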

[6] = BSK_LPS_SRB: Viability Assessment in the BioMAP Diversity Plus: LPS Assay (AID 2283079); details: primary human HUVEC with PBMC;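 further: total protein by sulforhodamine B absorbance as a cytotoxicity measure; measured one day after compound addition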
Procedure, shortened: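 SRB viability endpoint: cells fixed with 10% TCA, stained with 0.1% SRB, read at 560 nm, 24 h post-dose. HUVEC/PBMC co-culture; signal change in either direction scored relative to DMSO.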

[7] = read-out: Interleukin-1 alpha (IL1a), IL1A (gene 3552); assay: BSK_LPS_IL1a: BioMAP Diversity Plus: LPS Assay for Interleukin-1 alpha (IL1a) Biomarker Activity (AID 2283080); details: primary human HUVEC with PBMC; actives raise or lower the signal
Procedure, shortened: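 Readout is IL-1a level by ELISA, 24 h post-dose, fitted as gain or loss relative to DMSO. System: LPS-activated human primary co-culture of vascular endothelium and peripheral blood mononuclear cells, with parallel SRB total-protein cytotoxicity.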

[8] = read-out: Monocyte Chemoattractant Protein-1 (MCP1), CCL2 (gene 6347); assay: BSK_LPS_MCP1: BioMAP Diversity Plus: LPS Assay for Monocyte Chemoattractant Protein-1 (MCP1) Biomarker Activity (AID 2283081); details: primary human HUVEC with PBMC; actives raise or lower the signal;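 on AC50: secreted MCP-1 protein quantified by ELISA in culture supernatant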
Procedure, shortened: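 Secreted MCP-1 read by ELISA at 24 h post-dosing in an LPS-activated co-culture of endothelial cells with peripheral blood mononuclear cells. Fits run in both directions, DMSO as baseline; parallel SRB staining tracks overt cytotoxicity.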

[9] = BSK_LPS_PGE2: BioMAP Diversity Plus: LPS Assay for Prostaglandin E2 (PGE2) Biomarker Activity (AID 2283082); details: primary human HUVEC with PBMC; actives raise or lower the signal;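 on AC50: secreted prostaglandin E2 measured by ELISA in LPS-stimulated co-culture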
Procedure, shortened: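 Compounds were added to the LPS co-culture of endothelium and PBMC, and PGE2 was measured by ELISA after 24 h. Responses in either direction were fitted with DMSO as baseline.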

[10] = read-out: Macrophage colony-stimulating factor (MCSF), CSF1 (gene 1435); assay: BSK_LPS_MCSF: BioMAP Diversity Plus: LPS Assay for Macrophage colony-stimulating factor (MCSF) Biomarker Activity (AID 2283083); details: primary human HUVEC with PBMC; actives raise or lower the signal
Procedure, shortened: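 Bidirectional fitting against DMSO was applied to M-CSF levels read by ELISA at 24 h post-dose. The system pairs human umbilical vein endothelium with peripheral blood mononuclear cells; parallel SRB staining tracked cytotoxicity.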

[11] = read-out: Tissue Factor, F3 (gene 2152); assay: BSK_LPS_TissueFactor: BioMAP Diversity Plus: LPS Assay for Tissue Factor Biomarker Activity (AID 2283084); details: primary human HUVEC with PBMC; actives raise or lower the signal
Procedure, shortened: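 Compound was added to an endothelial cell/PBMC co-culture, and after 24 h tissue factor (CD142) was read by ELISA. Gain or loss of signal was fitted against a DMSO baseline, and parallel SRB staining (560 nm) tracked overt cytotoxicity.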

[12] = read-out: Tumor necrosis factor (Homo sapiens) (UniProt P01375); assay: BSK_LPS_TNFa: BioMAP Diversity Plus: LPS Assay for Tumour Necrosis Factor alpha (TNFa) Biomarker Activity (AID 2283085); details: primary human HUVEC with PBMC; actives raise or lower the signal;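 on AC50: TNFa protein level quantified by ELISA in the co-culture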
Procedure, shortened: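 Cells (umbilical vein endothelium plus peripheral blood mononuclear cells) were dosed with chemical, incubated 24 h, then TNFa was quantified by ELISA; values derive from bidirectional fitting with DMSO as baseline.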

[13] = read-out: Vascular cell adhesion molecule 1 (VCAM1), VCAM1 (gene 7412); assay: BSK_LPS_VCAM1: BioMAP Diversity Plus: LPS Assay for Vascular cell adhesion molecule 1 (VCAM1) Biomarker Activity (AID 2283086); details: primary human HUVEC with PBMC; actives raise or lower the signal
Procedure, shortened: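 Cells are dosed in an LPS-stimulated endothelial/mononuclear co-culture and, after 24 h, VCAM-1 is quantified by ELISA. Activity in either direction is fitted relative to the DMSO negative control.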

[14] = read-out: CD38, CD38 (gene 952); assay: BSK_SAg_CD38: BioMAP Diversity Plus: SAg Assay for CD38 Biomarker Activity (AID 2283087); details: primary human HUVEC with PBMC; actives raise or lower the signal
Procedure, shortened: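 CD38 quantified by ELISA (fluorescence) in a superantigen-activated endothelial cell–PBMC co-culture at 24 h post-dose. Activity fitted in both directions relative to DMSO; parallel SRB and Alamar Blue cytotoxicity read-outs.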

[15] = read-out: CD40, CD40 (gene 958); assay: BSK_SAg_CD40: BioMAP Diversity Plus: SAg Assay for CD40 Biomarker Activity (AID 2283088); details: primary human HUVEC with PBMC; actives raise or lower the signal
Procedure, shortened: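 CD40 is measured by fluorescence ELISA in an endothelial/PBMC primary human co-culture at 24 h post-dose. Fitting is bidirectional, DMSO baseline. Parallel SRB staining (560 nm) flags cytotoxicity.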

[16] = read-out: Monocyte Chemoattractant Protein-1 (MCP1), CCL2 (gene 6347); assay: BSK_SAg_MCP1: BioMAP Diversity Plus: SAg Assay for Monocyte Chemoattractant Protein-1 (MCP1) Biomarker Activity (AID 2283090); details: primary human HUVEC with PBMC; actives raise or lower the signal
Procedure, shortened: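 Values derive from bidirectional fitting of ELISA-measured MCP1 against DMSO controls. Readings were taken 24 h after dosing human vascular endothelial cells co-cultured with peripheral blood mononuclear cells under superantigen stimulation.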

[17] = read-out: C-C motif chemokine 2 (Homo sapiens) (UniProt P13500); assay: BSK_KF3CT_MCP1: BioMAP Diversity Plus: KF3CT Assay for Monocyte Chemoattractant Protein 1 (MCP1/CCL2) Biomarker Activity (AID 2283073); details: primary human keratinocytes with fibroblasts; actives raise or lower the signal
Procedure, shortened: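 ELISA read-out of MCP-1, 24 h post-dose, in primary human skin keratinocytes co-cultured with fibroblasts. Parallel SRB staining monitors cytotoxicity; changes fitted both directions relative to DMSO.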

[18] = read-out: E-selectin (Homo sapiens) (UniProt P16581); assay: BSK_LPS_Eselectin: BioMAP Diversity Plus: LPS Assay for Eselectin Biomarker Activity (AID 2283077); details: primary human HUVEC with PBMC; actives raise or lower the signal
Procedure, shortened: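 E-selectin ELISA on LPS-stimulated endothelial cell/PBMC co-cultures, read 24 h post-treatment; gains and losses fitted against DMSO. Parallel SRB staining (0.1% SRB after 10% TCA fixation, 560 nm) flags overt cytotoxicity.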

[19] = read-out: CD69, CD69 (gene 969); assay: BSK_SAg_CD69: BioMAP Diversity Plus: SAg Assay for CD69 Biomarker Activity (AID 2283089); details: primary human HUVEC with PBMC; actives raise or lower the signal;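 on AC50: cell surface CD69 protein quantified by ELISA with fluorescence detection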
Procedure, shortened: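 Primary human vascular co-culture (umbilical vein endothelium with peripheral blood mononuclear cells) exposed to test chemical for 24 h. CD69 levels quantified by fluorescence ELISA; DMSO served as negative control for bidirectional fitting.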

Measured: AC50

Chain of Tumor necrosis factor (Homo sapiens) (P01375 whole entry, looked up): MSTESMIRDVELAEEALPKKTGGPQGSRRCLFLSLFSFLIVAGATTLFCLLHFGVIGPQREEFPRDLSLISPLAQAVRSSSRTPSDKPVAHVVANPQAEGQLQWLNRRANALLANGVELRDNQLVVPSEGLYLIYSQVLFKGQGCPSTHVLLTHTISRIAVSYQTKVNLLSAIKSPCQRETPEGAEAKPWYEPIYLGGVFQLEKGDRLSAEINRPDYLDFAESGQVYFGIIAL
Chain of E-selectin (Homo sapiens) (P16581 whole entry, looked up): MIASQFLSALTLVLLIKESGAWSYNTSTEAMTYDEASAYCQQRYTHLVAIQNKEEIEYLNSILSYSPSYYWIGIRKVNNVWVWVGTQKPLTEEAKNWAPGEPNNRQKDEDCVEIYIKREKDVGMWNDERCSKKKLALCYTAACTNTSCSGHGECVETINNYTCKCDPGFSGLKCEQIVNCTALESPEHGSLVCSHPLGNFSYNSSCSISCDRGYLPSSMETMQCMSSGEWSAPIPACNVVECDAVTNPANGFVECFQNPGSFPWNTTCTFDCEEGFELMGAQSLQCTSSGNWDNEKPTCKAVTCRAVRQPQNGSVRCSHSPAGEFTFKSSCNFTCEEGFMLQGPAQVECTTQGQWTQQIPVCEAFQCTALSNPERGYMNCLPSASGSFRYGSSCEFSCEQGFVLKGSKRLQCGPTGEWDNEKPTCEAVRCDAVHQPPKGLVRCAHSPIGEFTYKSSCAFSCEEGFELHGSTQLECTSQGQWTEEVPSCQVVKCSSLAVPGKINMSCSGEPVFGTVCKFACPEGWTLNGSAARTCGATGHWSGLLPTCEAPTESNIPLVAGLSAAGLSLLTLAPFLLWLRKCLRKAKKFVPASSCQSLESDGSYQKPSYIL

Cc1cccc([N+](=O)[O-])c1
inactive: [1] | [2] | [3] | [4] | [5] | [6] | [7] | [8] | [9] | [10] | [11] | [12] | [13] | [14] | [15] | [16]

CCCCCCCCOC(=O)c1ccccc1C(=O)OCCCCCCCC
active: [13] 7.64 µM | [14] 11.2 µM
inactive: [1] | [2] | [17] | [3] | [4] | [5] | [6] | [7] | [8] | [9] | [10] | [12] | [15] | [16]

O=NN(c1ccccc1)c1ccccc1
active: [9] 2.14 µM | [12] 3.97 µM
inactive: [1] | [2] | [17] | [3] | [4] | [18] | [5] | [6] | [7] | [8] | [10] | [13] | [14] | [15] | [19] | [16]

CC(C)C(=O)OCC(C)(C)C(OC(=O)C(C)C)C(C)C (centres undefined)
inactive: [1] | [2] | [17] | [3] | [4] | [18] | [5] | [6] | [7] | [8] | [9] | [10] | [12] | [13] | [14] | [15] | [16]

C1CC2OC2CC1C1CO1 (centres undefined)
inactive: [1] | [2] | [17] | [3] | [4] | [5] | [6] | [7] | [8] | [9] | [10] | [11] | [12] | [13] | [14] | [15] | [19] | [16]

CCCCCCCCCc1ccc(O)cc1
active: [1] 14.6 µM | [2] 13.5 µM | [3] 13.2 µM | [4] 22.6 µM | [5] 27.6 µM | [6] 23.1 µM | [7] 22 µM | [8] 32.2 µM | [9] 7.76 µM | [10] 23.6 µM | [11] 31.3 µM | [12] 36.5 µM | [13] 22 µM | [14] 15.9 µM | [15] 20.3 µM | [19] 22.7 µM | [16] 29.8 µM

CCC(C)(CC)c1cc(NC(=O)c2c(OC)cccc2OC)on1
inactive: [1] | [2] | [17] | [3] | [4] | [5] | [6] | [7] | [8] | [9] | [10] | [12] | [13] | [14] | [15] | [19] | [16]

O=C(NC(=O)c1c(F)cccc1F)Nc1cc(Cl)c(OC(F)(F)C(F)F)c(Cl)c1
inactive: [1] | [2] | [17] | [3] | [4] | [18] | [5] | [6] | [7] | [8] | [9] | [10] | [13] | [14] | [15] | [16]
active: [12] 0.401 µM

Clc1ccc(C(c2ccccc2Cl)C(Cl)(Cl)Cl)cc1 (centres undefined)
active: [1] 19 µM | [2] 19.1 µM | [17] 10.7 µM | [3] 8.05 µM | [4] 19.4 µM | [5] 21.9 µM | [6] 19.2 µM | [7] 20.8 µM | [8] 21.6 µM | [9] 4.54 µM | [10] 18.3 µM | [12] 23.8 µM | [13] 19.2 µM | [14] 20.1 µM | [15] 14.1 µM | [19] 23.2 µM | [16] 21.5 µM

c1cc2ccc3cccc4ccc(c1)c2c34
active: [14] 11.5 µM
inactive: [1] | [2] | [17] | [3] | [4] | [5] | [6] | [7] | [8] | [9] | [10] | [11] | [12] | [13] | [16]

Oc1ccc(Cl)cc1Cl
inactive: [1] | [2] | [17] | [3] | [4] | [5] | [6] | [7] | [8] | [9] | [10] | [11] | [12] | [13] | [14] | [15] | [19] | [16]

CCSC(=O)N(CC)C1CCCCC1
inactive: [1] | [2] | [17] | [3] | [4] | [5] | [6] | [7] | [8] | [9] | [10] | [11] | [12] | [13] | [14] | [15] | [16]
